In the supplement of paper PMC10849652:
The full data set covers some 7,900 targets. This sample favours those with a hit. About 0.6% of all pairs of compound and target were hits.

Tests used:
Assay in all cases: log2 fold change, soluble protein after heating vs DMSO (PISA); higher = thermal stabilisation; K562 cells, 10 uM, 30 min; active = over 0.2 and 3.5 SD of the protein, either way, in both replicates (recomputed)
[1] = compound: COC1=CC=C(C=C1)CN2C=CC3=C2C=C(C=C3)C(=O)NO
Summary of the method: (§1)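 Values are thermal stability changes relative to control samples and are taken from duplicates. They are stated as log2 fold changes. Before quantification by TMTpro 16plex LC-MS/MS with equalised channel sums, K562 cells at 2×10^6 cells/mL were treated with 10 μM compound for 30 min, heated in aliquots for 3 min across 48°C-58°C, pooled, extracted in PBS with 0.5% NP-40 at 4°C, and centrifuged at 21,000xg for 90 min to give the soluble supernatant.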

filanesib = compound: CON(C)C(=O)N1N=C(c2cc(F)ccc2F)S[C@@]1(CCCN)c1ccccc1 [filanesib]
Summary of the method: as §1

zotarolimus = compound: CO[C@H]1C[C@@H]2CC[C@@H](C)[C@@](O)(O2)C(=O)C(=O)N2CCCC[C@H]2C(=O)O[C@H]([C@H](C)C[C@@H]2CC[C@H](n3cnnn3)[C@H](OC)C2)CC(=O)[C@H](C)/C=C(\C)[C@@H](O)[C@@H](OC)C(=O)[C@H](C)C[C@H](C)/C=C/C=C/C=C/1C [zotarolimus]
Summary of the method: as §1

idasanutlin = compound: COc1cc(C(=O)O)ccc1NC(=O)[C@@H]1N[C@@H](CC(C)(C)C)[C@](C#N)(c2ccc(Cl)cc2F)[C@H]1c1cccc(Cl)c1F [idasanutlin]
Summary of the method: as §1

alisertib = compound: COc1cc(Nc2ncc3c(n2)-c2ccc(Cl)cc2C(c2c(F)cccc2OC)=NC3)ccc1C(=O)O [alisertib]
Summary of the method: as §1

[2] = compound: COc1cc2nc(-c3cc(F)ccc3O)nc(N[C@@H]3CNC[C@H]3C(C)(C)O)c2cc1OC
Summary of the method: as §1

gefitinib = compound: COc1cc2ncnc(Nc3ccc(F)c(Cl)c3)c2cc1OCCCN1CCOCC1 [gefitinib]
Summary of the method: as §1

[3] = compound: COc1cccc2cc(-c3nc([C@H]4CC[C@H](C(=O)O)CC4)n4ncnc(N)c34)[nH]c12
Summary of the method: as §1

lapatinib = compound: CS(=O)(=O)CCNCc1ccc(-c2ccc3ncnc(Nc4ccc(OCc5cccc(F)c5)c(Cl)c4)c3c2)o1 [lapatinib]
Summary of the method: as §1

pictilisib = compound: CS(=O)(=O)N1CCN(Cc2cc3nc(-c4cccc5[nH]ncc45)nc(N4CCOCC4)c3s2)CC1 [pictilisib]
Summary of the method: as §1

[4] = compound: CS(=O)(=O)c1ccc(-c2cnc(N)c(C(=O)Nc3ccccc3)n2)cc1
Summary of the method: as §1

crizotinib = compound: C[C@@H](Oc1cc(-c2cnn(C3CCNCC3)c2)cnc1N)c1c(Cl)ccc(F)c1Cl [crizotinib]
Summary of the method: as §1

[5] = compound: C[C@@H]1COCCN1C2=NC(=NC(=C2)C3(CC3)S(=O)(=O)C)C4=C5C=CNC5=CC=C4
Summary of the method: as §1

[6] = compound: C[C@H](C1=CC=C(C=C1)C(=O)NC2=C3C=CNC3=NC=C2)N
Summary of the method: as §1

duvelisib = compound: C[C@H](Nc1ncnc2nc[nH]c12)c1cc2cccc(Cl)c2c(=O)n1-c1ccccc1 [duvelisib]
Summary of the method: as §1

gandotinib = compound: Cc1cc(Nc2cc(CN3CCOCC3)c3nc(C)c(Cc4ccc(Cl)cc4F)n3n2)n[nH]1 [gandotinib]
Summary of the method: as §1

tozasertib = compound: Cc1cc(Nc2cc(N3CCN(C)CC3)nc(Sc3ccc(NC(=O)C4CC4)cc3)n2)n[nH]1 [tozasertib]
Summary of the method: as §1

[7] = compound: Cc1cc(SCc2sc(-c3ccc(C(F)(F)F)cc3)nc2C)ccc1OCC(=O)O
Summary of the method: as §1

doramapimod = compound: Cc1ccc(-n2nc(C(C)(C)C)cc2NC(=O)Nc2ccc(OCCN3CCOCC3)c3ccccc23)cc1 [doramapimod]
Summary of the method: as §1

ispinesib = compound: Cc1ccc(C(=O)N(CCCN)[C@@H](c2nc3cc(Cl)ccc3c(=O)n2Cc2ccccc2)C(C)C)cc1 [ispinesib]
Summary of the method: as §1

Measured: log2 fold change

PLD3 (UniProt Q8IV08)
UniProt Q8IV08, sequence (Q8IV08 whole entry, looked up): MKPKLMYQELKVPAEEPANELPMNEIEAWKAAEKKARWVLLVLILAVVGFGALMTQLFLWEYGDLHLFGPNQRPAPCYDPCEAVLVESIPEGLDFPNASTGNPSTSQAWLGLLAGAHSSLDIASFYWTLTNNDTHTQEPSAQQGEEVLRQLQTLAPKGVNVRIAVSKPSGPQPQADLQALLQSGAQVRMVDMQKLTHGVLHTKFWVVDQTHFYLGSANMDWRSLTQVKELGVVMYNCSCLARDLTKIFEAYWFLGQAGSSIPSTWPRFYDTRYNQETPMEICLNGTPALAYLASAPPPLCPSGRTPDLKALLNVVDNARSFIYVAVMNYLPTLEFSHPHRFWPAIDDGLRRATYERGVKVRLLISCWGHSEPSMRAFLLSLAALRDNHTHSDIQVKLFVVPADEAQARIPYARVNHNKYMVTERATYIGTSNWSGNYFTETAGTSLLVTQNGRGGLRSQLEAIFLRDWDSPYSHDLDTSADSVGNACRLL
inactive: [1] -0.027 | filanesib -0.131 | zotarolimus -0.006 | idasanutlin 0.001 | alisertib -0.139 | [2] 0.019 | gefitinib 0.008 | [3] 0.027 | lapatinib -0.025 | pictilisib 0.045 | [4] -0.034 | crizotinib -0.158 | [5] 0.005 | [6] -0.03 | duvelisib -0.012 | gandotinib 0.006 | tozasertib -0.009 | [7] -0.023 | doramapimod 0.001 | ispinesib -0.132

PRKACB isoform 2 (UniProt P22694)
inactive: [1] -0.045 | filanesib -0.098 | zotarolimus 0.021 | idasanutlin -0.01 | alisertib -0.037 | [2] 0.124 | gefitinib 0.015 | [3] 0.03 | lapatinib -0.018 | pictilisib -0.018 | [4] -0.009 | crizotinib -0.145 | [5] 0.033 | [6] -0.039 | duvelisib 0.009 | gandotinib -0.091 | tozasertib -0.02 | [7] 0.047 | doramapimod 0.028 | ispinesib -0.043

PRKCE (UniProt Q02156)
UniProt Q02156, sequence (Q02156 whole entry, looked up): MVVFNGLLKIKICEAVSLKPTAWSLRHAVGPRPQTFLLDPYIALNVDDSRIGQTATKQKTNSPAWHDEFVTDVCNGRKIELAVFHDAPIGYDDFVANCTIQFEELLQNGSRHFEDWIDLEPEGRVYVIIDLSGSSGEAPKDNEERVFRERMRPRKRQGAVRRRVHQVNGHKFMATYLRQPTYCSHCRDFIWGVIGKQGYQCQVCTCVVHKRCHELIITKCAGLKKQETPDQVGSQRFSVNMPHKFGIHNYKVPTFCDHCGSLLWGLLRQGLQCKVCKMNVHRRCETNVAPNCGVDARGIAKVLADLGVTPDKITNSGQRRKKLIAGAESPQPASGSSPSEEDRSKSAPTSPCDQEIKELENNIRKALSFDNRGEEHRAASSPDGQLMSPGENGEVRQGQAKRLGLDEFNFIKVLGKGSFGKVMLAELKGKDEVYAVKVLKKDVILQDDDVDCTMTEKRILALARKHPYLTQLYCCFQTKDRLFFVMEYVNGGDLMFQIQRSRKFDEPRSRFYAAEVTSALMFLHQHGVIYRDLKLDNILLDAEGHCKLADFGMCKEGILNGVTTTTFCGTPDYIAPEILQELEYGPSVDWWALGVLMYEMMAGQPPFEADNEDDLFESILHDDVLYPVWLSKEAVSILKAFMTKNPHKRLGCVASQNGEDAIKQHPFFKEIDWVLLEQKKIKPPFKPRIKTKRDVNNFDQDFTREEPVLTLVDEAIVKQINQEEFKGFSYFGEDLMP
inactive: [1] -0.024 | filanesib -0.082 | zotarolimus 0 | idasanutlin -0.085 | alisertib -0.078 | [2] 0.012 | gefitinib 0.029 | [3] -0.104 | lapatinib 0.025 | pictilisib 0.099 | [4] 0.051 | crizotinib -0.071 | [5] 0.083 | [6] -0.168 | duvelisib 0.032 | gandotinib -0.092 | tozasertib 0.071 | [7] 0.055 | doramapimod -0.003

PRKAR2A (UniProt P13861)
UniProt P13861, sequence (P13861 whole entry, looked up): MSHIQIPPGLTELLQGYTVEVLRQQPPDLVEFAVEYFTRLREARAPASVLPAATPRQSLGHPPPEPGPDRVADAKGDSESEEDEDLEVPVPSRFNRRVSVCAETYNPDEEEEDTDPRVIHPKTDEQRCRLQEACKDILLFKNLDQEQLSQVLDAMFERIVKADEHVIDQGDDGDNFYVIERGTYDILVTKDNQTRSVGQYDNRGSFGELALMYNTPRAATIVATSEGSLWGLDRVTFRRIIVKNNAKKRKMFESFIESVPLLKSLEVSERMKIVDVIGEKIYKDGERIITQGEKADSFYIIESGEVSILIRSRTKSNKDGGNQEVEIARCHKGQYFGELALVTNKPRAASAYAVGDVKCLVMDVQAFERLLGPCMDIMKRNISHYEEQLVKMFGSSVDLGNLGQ
active: [2] -0.493
inactive: [1] -0.033 | filanesib -0.021 | zotarolimus 0.013 | idasanutlin -0.009 | alisertib -0.058 | gefitinib 0.048 | [3] 0.006 | lapatinib 0.034 | pictilisib 0.057 | [4] 0.046 | crizotinib -0.038 | [5] 0.089 | [6] -0.159 | duvelisib 0.069 | gandotinib -0.02 | tozasertib 0.04 | [7] 0.023 | doramapimod 0.03 | ispinesib -0.056

PLIN2 (UniProt Q99541)
UniProt Q99541, sequence (Q99541 whole entry, looked up): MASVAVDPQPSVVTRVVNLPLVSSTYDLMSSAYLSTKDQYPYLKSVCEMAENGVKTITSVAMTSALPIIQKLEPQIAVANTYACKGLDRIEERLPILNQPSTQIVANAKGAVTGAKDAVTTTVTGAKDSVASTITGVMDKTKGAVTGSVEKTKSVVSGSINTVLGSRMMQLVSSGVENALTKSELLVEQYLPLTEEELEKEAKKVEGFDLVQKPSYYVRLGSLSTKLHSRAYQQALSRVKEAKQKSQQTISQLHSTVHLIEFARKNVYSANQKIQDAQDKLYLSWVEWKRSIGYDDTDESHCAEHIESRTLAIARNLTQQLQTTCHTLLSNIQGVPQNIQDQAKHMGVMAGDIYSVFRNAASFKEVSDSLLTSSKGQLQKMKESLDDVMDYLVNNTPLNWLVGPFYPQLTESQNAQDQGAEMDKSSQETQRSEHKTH
active: filanesib -0.44 | [2] -0.891 | crizotinib -0.841 | ispinesib -2.6
inactive: [1] -0.014 | zotarolimus -0.041 | idasanutlin -0.107 | alisertib 0.058 | gefitinib 0.003 | [3] 0.028 | lapatinib -0.093 | pictilisib 0.023 | [4] -0.103 | [5] 0.054 | [6] 0.03 | duvelisib 0.098 | gandotinib -0.31 | tozasertib -0.086 | [7] 0.031 | doramapimod -0.092

POLR3K (UniProt Q9Y2Y1)
UniProt Q9Y2Y1, sequence (Q9Y2Y1 whole entry, looked up): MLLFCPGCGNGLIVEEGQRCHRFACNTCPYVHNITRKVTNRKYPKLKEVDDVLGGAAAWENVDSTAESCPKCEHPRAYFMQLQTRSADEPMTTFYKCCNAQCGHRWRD
inactive: [1] -0.078 | filanesib -0.03 | zotarolimus -0.063 | idasanutlin 0.006 | alisertib -0.156 | [2] 0.01 | gefitinib -0.023 | [3] 0.044 | lapatinib 0.057 | pictilisib -0.04 | [4] -0.026 | crizotinib 0.015 | [5] 0.035 | [6] -0.027 | duvelisib 0.067 | gandotinib 0.066 | tozasertib -0.011 | [7] -0.059 | doramapimod 0.038 | ispinesib -0.075

PTMA (UniProt P06454)
UniProt P06454, sequence (P06454 whole entry, looked up): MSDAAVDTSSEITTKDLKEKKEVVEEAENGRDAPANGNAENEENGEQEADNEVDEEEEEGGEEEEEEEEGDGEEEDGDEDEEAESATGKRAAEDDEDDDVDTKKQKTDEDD
inactive: [1] 0.118 | filanesib -0.093 | zotarolimus -0.054 | idasanutlin -0.045 | [2] -0.049 | gefitinib 0.029 | [3] 0.043 | lapatinib -0.016 | pictilisib 0.001 | [4] -0.041 | crizotinib -0.302 | [5] -0.155 | [6] -0.034 | duvelisib 0.006 | gandotinib 0.059 | tozasertib 0.154 | [7] -0.042 | doramapimod 0.072 | ispinesib 0.199
active: alisertib -0.596

PNPLA2 (UniProt Q96AD5)
UniProt Q96AD5, sequence (Q96AD5 whole entry, looked up): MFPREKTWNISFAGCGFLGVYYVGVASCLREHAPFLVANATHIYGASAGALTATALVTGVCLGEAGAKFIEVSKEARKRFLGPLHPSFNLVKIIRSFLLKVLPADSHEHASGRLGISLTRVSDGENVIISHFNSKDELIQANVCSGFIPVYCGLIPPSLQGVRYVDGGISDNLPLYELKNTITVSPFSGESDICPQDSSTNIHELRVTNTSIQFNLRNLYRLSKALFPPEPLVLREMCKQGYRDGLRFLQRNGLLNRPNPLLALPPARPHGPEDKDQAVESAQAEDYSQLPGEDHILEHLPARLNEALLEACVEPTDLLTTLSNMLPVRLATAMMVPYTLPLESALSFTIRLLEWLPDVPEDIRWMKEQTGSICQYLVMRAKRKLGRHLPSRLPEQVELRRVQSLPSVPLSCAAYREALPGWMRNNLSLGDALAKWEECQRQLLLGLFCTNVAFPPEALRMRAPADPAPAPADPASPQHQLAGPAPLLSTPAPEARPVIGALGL
active: ispinesib -0.395
inactive: [1] -0.089 | filanesib -0.134 | zotarolimus 0.002 | idasanutlin -0.082 | alisertib 0.014 | [2] -0.077 | gefitinib -0.048 | [3] 0.029 | lapatinib -0.032 | pictilisib 0.02 | [4] 0.048 | crizotinib -0.055 | [5] 0.094 | [6] 0.095 | duvelisib 0.156 | gandotinib -0.303 | tozasertib -0.06 | [7] -0.065 | doramapimod 0.046
